# Screening data deposited in PubChem by National Center for Advancing Translational Sciences (NCATS).
# Sampled rows, rich in hits. Any-hit rate of the full collection: about 12%.
# Pf growth 96h: inhibits malaria parasite growth, 96 h; AID 504834; Potency, µM (titrated, usually from 28.7 µM), for the others: at the highest dose activity change, negative = inhibition, hits mostly inhibitors; 6.9% of 320,000 active; P. falciparum luciferase reporter growth, 96 h; note: % is set by controls: 0 for no effect and ±100 for the full control effect
#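 Plates of compound plus infected erythrocytes (2% hematocrit, 0.05% parasitemia final) incubate 96 hours, 37 C, 5% CO2. Detection reagent added; reduced luminescence from the parasites' luciferase reporter flags inhibition.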
# Sm TGR block: blocks Schistosoma mansoni thioredoxin glutathione reductase. Q962Y6. purified TGR, DTNB reduction, TNB absorbance 405 nm. 3% of 360,000 active. Potency, µM (top dose mostly 114 µM), without a hit: at the highest dose activity change, negative = inhibition, most hits filed as inhibitors; note: % is set by controls: 0 for no effect and ±100 for the full control effect; nearly all actives have a fitted effect of over 60% in size
#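 TGR 20 nM + NADPH 100 uM (dispensed conc.), cpd preinc 15 min RT; start with NADPH (500 uM addition) then DTNB (15 mM addition). Kinetic TNB absorbance, 405 nm filter. Four-parameter Hill fit across titration.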
# SARS PLP yeast: blocks SARS-CoV papain-like protease in a yeast assay. S. cerevisiae expressing SARS-CoV PLpro, growth rescue. Potency, µM (highest dose often 32.9 µM), for the others: at the top dose activity, positive = growth rescue, actives largely listed as activators. 0.19% of 330,000 active. AID 485353; calls by dose curve; note: 0% is about no effect; nearly all actives have a fitted effect of over 55% in size
# AmpC detergent: inhibitors of E. coli AmpC beta-lactamase with detergent | 0.041% of 370,000 active | P00811 | Potency, µM (highest dose often 114 µM), inactives show at the highest dose activity change, negative = inhibition, usual class: inhibitors | AmpC hydrolysis of nitrocefin, absorbance 480 nm, 0.01% Triton;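 note: 0% = no-compound wells and -100% = no-enzyme wells; nearly all actives have a fitted effect of over 25% in size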
# Target sequence (P00811 whole entry, looked up): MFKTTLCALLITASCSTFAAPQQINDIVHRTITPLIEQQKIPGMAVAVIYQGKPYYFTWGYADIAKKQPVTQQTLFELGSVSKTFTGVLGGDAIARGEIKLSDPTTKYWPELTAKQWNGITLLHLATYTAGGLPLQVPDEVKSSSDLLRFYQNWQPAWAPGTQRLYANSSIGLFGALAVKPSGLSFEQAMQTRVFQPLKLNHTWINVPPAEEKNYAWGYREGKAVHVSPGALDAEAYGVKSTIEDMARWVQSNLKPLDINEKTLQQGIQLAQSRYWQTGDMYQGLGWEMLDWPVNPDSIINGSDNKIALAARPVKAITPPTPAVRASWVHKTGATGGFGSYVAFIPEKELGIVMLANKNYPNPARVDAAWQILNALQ
#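 AmpC (5.3 nM in the dispensed reagent) in 20 mM phosphate pH 7.0 with 0.01% (detergent screen) or 0.0001% Triton X-100 was preincubated with compounds for 15 min at room temperature. Nitrocefin was then added from an 800 uM solution, and hydrolysis was followed at 480 nm.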
# Pf growth 48h: inhibits P. falciparum growth in the first generation, 48 h | P. falciparum luciferase growth in erythrocytes, 48 h | Potency, µM (top dose mostly 28.7 µM), for the others: at the top dose activity change, negative = inhibition, usual class: inhibitors | 5.9% of 310,000 active; note: % is set by controls: 0 for no effect and ±100 for the full control effect
#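 First compound was added to culture medium, then infected red cells at 0.1% parasitemia and 2% hematocrit (final). After incubation at 37 C under 5% CO2, luciferase detection reagent was dispensed and light output recorded.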
# AmpC inh no detg: AmpC beta-lactamase inhibition without detergent | AmpC nitrocefin hydrolysis, absorbance 480 nm, 0.0001% Triton | 0.52% of 330,000 active | AID 485341 | P00811 | Potency, µM (top dose mostly 57.1 µM), for inactives: at the top dose activity change, negative = inhibition, most hits filed as inhibitors;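 note: plate controls were no compound for no effect and no enzyme for full effect; nearly all actives have a fitted effect of over 20% in size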
#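 AmpC (5.3 nM in the dispensed reagent) in 20 mM phosphate pH 7.0 with 0.01% (detergent screen) or 0.0001% Triton X-100 was preincubated with compounds for 15 min at room temperature. Nitrocefin was then added from an 800 uM solution, and hydrolysis was followed at 480 nm.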
# * marks the source's active call; other numbers are inactive results; ? = inconclusive; / = no result shown; ! = not active in a repeat; [ ] = another dose, or the depositor's remark. Unless noted, calls come from the whole dose curve; as a rule, active = well fitted curve in the direction sought with a large enough effect; inconclusive = small, poorly fitted or top-dose-only effect, or another doubt; inactive = no such curve, though single readings can be large; an effect the other way counts as inactive or inconclusive. Potency is the fitted concentration of half-maximal effect.
SMILES,Pf growth 96h,Sm TGR block,SARS PLP yeast,AmpC detergent,Pf growth 48h,AmpC inh no detg
CN(C)C(CNC(=O)CSc1nc2sc3c(c2c(=O)n1C)CCCC3)c1ccccc1 (centres undefined),11.7µM*,-2.9%,3.4%,2.1%,?,178.6%
CC1=Nn2c(nnc2-c2cc(-c3ccccc3)n[nH]2)SC1,?,0.9%,-25.0%,-11.7%,?,-29.0%
C#CCOCCOCCOCCNc1nc(N2CCN(C(=O)CCCCCCCCCCNC(=O)[C@@H](CCC(=O)O)n3cc(CCCCCN)nn3)CC2)nc(N2CCN(C(=O)CCCCCCCCCCNC(=O)[C@H](CO)n3cc(CCCCCN)nn3)CC2)n1,5.86µM*,?,0.7%,3.0%,2.08µM*,317.5%
CC1=C(C(=O)OCC(C)C)C(c2cc3c(cc2Br)OCO3)NC(=O)N1C (centres undefined),-23.2%,-13.1%,-4.6%,1.7%,10.4µM*,59.2%
CC(OC(=O)c1ccc(Cl)c([N+](=O)[O-])c1)C(=O)N1CCN(Cc2ccccc2)CC1 (centres undefined),?,-13.9%,0.6%,-1.7%,11.7µM*,170.6%
CCOC(=O)c1cccnc1SCC(=O)N(CC)c1cccc(C)c1,11.7µM*,4.1%,9.8%,?,/,47.1%
O=C(CSc1ccc2nnc(-c3ccc(F)cc3)n2n1)NCc1ccco1,30.1%,44.7µM*,-0.2%,-2.2%,8.1%,-5.3%
CC(=O)OC(C)(C)/C=C/C(=O)[C@](C)(O)[C@H]1[C@H](O)C[C@@]2(C)[C@@H]3CC=C4[C@H](C[C@H](O)C(=O)C4(C)C)[C@]3(C)C(=O)C[C@]12C,3.29µM*,-2.6%,?,?,3.7µM*,155.1%
C[C@@]12C(=O)N(c3cccc(F)c3)C(=O)N1[C@@H]1c3ccccc3OC[C@@H]1[C@H]2c1ccccc1,/,/,-3.3%,/,/,-20.7%
COc1ccc(CC(=O)OCCc2cc3cc(OC)c(OC)cc3c(=O)o2)cc1,?,7.08µM*,-4.7%,-6.1%,?,40.1%
CCc1ccccc1N1CC23C=CC(O2)C(C(=O)O)C3C1=O (centres undefined),-32.5%,2.1%,3.7%,0.7%,25.4%,3.55µM*
Cc1cc([N+](=O)[O-])nn1CC(=O)N1CCc2ccccc2C1,12.5%,3.5%,11.6%,-4.3%,/,-1.0%
COCCNC(=O)Cn1c(=O)n(C)c2ccccc21,30.6%,-0.2%,-2.6%,1.6%,/,-14.2%
CCOC(=O)C1=C(c2ccccc2)ON(C)C1c1ccccc1 (centres undefined),13.2%,-0.4%,9.2%,?,-1.9%,-21.1%
CC(OC(=O)CSc1ccccc1)C(=O)NC1CCCCC1C (centres undefined),58.8%,0.8%,7.6%,-11.2%,-6.6%,-4.1%
CCCCn1c(N)c(N(CC(C)C)C(=O)c2cc(S(=O)(=O)N3CCOCC3)ccc2Cl)c(=O)[nH]c1=O,0.3%,-2.6%,12.1%,-13.8%,?,-21.5%
Cc1ccc(S(=O)(=O)N2CCOC2CNC(=O)C(=O)NCCN(C)C)cc1 (centres undefined),7.8%,-7.7%,?,1.8%,-4.7%,-14.2%
C#CCOCCOCCOCCNc1nc(N2CCN(C(=O)CCCCCCCCCCNC(=O)[C@H](CCCCN)n3cc(C[C@@H](C)CC)nn3)CC2)nc(N2CCN(C(=O)CCCCCCCCCCNC(=O)[C@@H]([C@H](C)O)n3cc(C)nn3)CC2)n1,0.37µM*,6.8%,-15.6%,0.6%,2.08µM*,298.4%
COc1ccc(/C=C(/NC(=O)c2ccco2)C(=O)NCc2ccco2)cc1OC,?,0.1%,3.5%,-6.2%,-1.6%,0.5%
O=c1c2oc3ccccc3c2n(Cc2ccccc2F)c(=O)n1Cc1ccco1,/,2.5%,/,21.0%,/,/
Oc1ccc(Br)cc1-c1cc(-c2ccc(Cl)cc2)n[nH]1,/,2.6%,-10.5%,7.6%,1.17µM*,-35.3%
O=C(O)c1ccccc1SCCS(=O)(=O)c1ccc(Cl)cc1Cl,-1.3%,44.7µM*,-1.7%,3.0%,-0.4%,-20.2%
O=C(CSc1nc2c(cnn2-c2ccc(F)cc2)c(=O)[nH]1)N1N=C(c2cccs2)CC1c1ccc(F)cc1 (centres undefined),9.28µM*,-10.1%,-2.7%,?,?,-29.0%
CCOc1ccc(C(C)NC(=S)NCc2ccc(Cl)cc2)cc1 (centres undefined),5.22µM*,-0.3%,-0.1%,-1.9%,?,-22.1%[2.29 µM]
CCN1C(=O)[C@H]2[C@@H](c3ccc(-c4cccc(Cl)c4)c(OC)c3)N3CCC[C@@]3(C(=O)OC)[C@H]2C1=O,/,/,-24.6%,/,/,143.1%
SMILES,Pf growth 96h,Sm TGR block,SARS PLP yeast,AmpC detergent,Pf growth 48h,AmpC inh no detg
Cc1ccc(N2C(=O)CSC23C(=O)N(CC(=O)NC2CCCCC2)c2ccccc23)cc1C (centres undefined),/,5.6%,/,-2.2%,/,/
NS(=O)(=O)c1ccc(-c2ccc(C=NC3CCS(=O)(=O)C3)o2)cc1 (centres undefined),?,70.8µM*,0.5%,?,4.8%,-29.2%
CC1Cc2ccccc2N1C(=O)CSc1nnnn1C1CCCC1 (centres undefined),34.2%,-10.6%,5.3%,-3.4%,-10.0%,-19.3%
CN1C(=O)C(O)(CC(=O)/C=C/c2ccco2)c2cc(Br)ccc21 (centres undefined),?,17.8µM*,-0.1%,-6.0%,?,-19.2%
CCOC(=O)Nc1ccc2c(c1)N(C(=O)CN(CC)CC)c1ccccc1CC2,?,-14.8%,2.7%,-18.5%,?,21.7%
Cc1cccc(S(=O)(=O)c2c(C)cc(C)nc2Cl)c1,-11.7%,7.6%,-4.2%,6.5%,-12.9%,-11.6%
C=CCOc1cccc(C(=O)Nc2ncn[nH]2)c1,9.6%,9.0%,6.1%,?,8.3%,-13.1%
O=C(CCc1nc(-c2ccc(Cl)cc2)no1)NC1CCCCC1,0.1%,4.3%,4.3%,-0.3%,25.9%,-10.5%
CC(C)Nc1nc(NC(C)C)nc(N(C)C(N)=O)n1,11.7µM*,-23.8%,0.3%,-0.9%,19.8%,-12.5%
CC(Oc1ccc(Br)cc1)C(=O)O/N=C(\N)c1ccncc1 (centres undefined),22.1%,5.3%,-6.7%,8.0%,-27.1%,67.1%
COc1ccc(CC(=O)Oc2ccc(C#N)cc2)cc1,?,3.8%,-0.5%,-9.5%,0.0%,-10.2%
CCOC(=O)c1ccccc1Nc1cn(C(C)=O)c2ccccc12,?,47.2%,4.5%,0.5%,/,-7.8%
CCN(CC)c1ccc(/C=N/NC(=S)NCc2ccccc2)c(O)c1,?,1.9%,10µM*,-9.8%,0.0%,?
COc1ccc(C2C=C(c3ccccc3)Nc3nc(NC(C)=O)nn32)cc1 (centres undefined),/,20µM*!,4.7%,20.3%,-14.3%,-18.1%
O=C(NC1CCS(=O)(=O)C1)/C(=C\c1ccco1)NC(=O)c1ccccc1 (centres undefined),33.3%,35.5µM*,0.5%,0.8%,5.0%,-19.1%
CCOC(=O)N1CCN(C(=O)CCN2C(=O)/C(=C\c3ccccc3OC)SC2=S)CC1,2.8%,-32.7%,-3.9%,-5.2%,?,-16.0%
CC(C)C(=O)NC(=S)Nc1ccc(S(=O)(=O)NC2CCCCC2)cc1,16.5µM*,?,1.5%,-9.0%,3.7%,-45.0%
NC(=S)N/N=C/c1ccccc1O,1.04µM*,15.3%,-0.6%,6.3%,0.329µM*,-11.1%
CC(Oc1ccc(Cl)cc1Cl)C(=O)NNC(=O)c1cccnc1 (centres undefined),21.4%,-13.6%,-2.7%,1.3%,5.9%,-2.9%
